Eight compounds from PubChem BioAssay (NCATS) can be followed below.

Inconclusive results are not listed. Calls of active or inactive are those of the source. Unless noted, the call rests on the fitted dose curve; in most records, active means well fitted curve in the direction sought with a large enough effect; inconclusive means small, poorly fitted or top-dose-only effect, or another doubt; inactive means no such curve, though single readings can be large; an effect the other way counts as inactive or inconclusive.

Assay [1] in a line: qHTS profiling for inhibitors of Plasmodium falciparum proliferation (AID 504749). Further: nearly all actives have a fitted effect of over 60% in size. Further: potency means the concentration at half of the fitted maximal effect.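 On activity, negative = inhibition: 0% = DMSO vehicle and full inhibition = artemisinin control.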 The note with it: P. falciparum in erythrocytes, SYBR Green DNA, 72 h. In a few lines:
(§1)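 P. falciparum-infected erythrocytes (0.3% parasitemia, 2.5% hematocrit) incubated with compound 72 h at 37 C, 5% CO2. Parasite DNA detected by SYBR Green after lysis, overnight at room temperature; normalised to 0.29 uM artemisinin and DMSO.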

For another assay, the system named is 3D7. The description is as above. Conditions: P. falciparum in erythrocytes, SYBR Green DNA, 72 h; series mostly up to 28.7 µM. In a few lines: as §1
The next assay deals with 7G8. Described as above. Conditions: P. falciparum in erythrocytes, SYBR Green DNA, 72 h; series mostly up to 28.7 µM. In a few lines:
as §1

For a further assay, the system named is AA1029. Described as above. Conditions: P. falciparum in erythrocytes, SYBR Green DNA, 72 h; series mostly up to 28.7 µM. Summed up: as §1
The next assay concerns AS120. The description is as above. Conditions: P. falciparum in erythrocytes, SYBR Green DNA, 72 h; series mostly up to 28.7 µM. In a few lines: as §1
Another assay relates to ATS189. Described as above. The note with it: P. falciparum in erythrocytes, SYBR Green DNA, 72 h; series mostly up to 28.7 µM. Summed up:
as §1

For a further assay, the system named is ATS95. Described as above. The note with it: P. falciparum in erythrocytes, SYBR Green DNA, 72 h; series mostly up to 28.7 µM. In a few lines:
as §1

The subject of another assay is C2A. The assay is described as above. Conditions: P. falciparum in erythrocytes, SYBR Green DNA, 72 h; series mostly up to 28.7 µM. Summed up:
as §1

The test system of another assay is CP185. Described as above. Conditions: P. falciparum in erythrocytes, SYBR Green DNA, 72 h; series mostly up to 28.7 µM. Summed up:
as §1

In a further assay the test system is CP191. The description is as above. The note with it: P. falciparum in erythrocytes, SYBR Green DNA, 72 h; series mostly up to 28.7 µM. Summed up: as §1
The subject of the next assay is CP192. The description is as above. Conditions: P. falciparum in erythrocytes, SYBR Green DNA, 72 h; series mostly up to 28.7 µM. In a few lines:
as §1

A further assay concerns CP194. The description is as above. The note with it: P. falciparum in erythrocytes, SYBR Green DNA, 72 h; series mostly up to 28.7 µM. Summed up:
as §1

The test system of the next assay is CP201. The assay is described as above. The note with it: P. falciparum in erythrocytes, SYBR Green DNA, 72 h; series mostly up to 28.7 µM. In a few lines:
as §1

Assay [2] in a line: qHTS drug screen for cell cycle checkpoint inhibitors in PARPi-resistant BRCA-mutant ovarian cancer cell lines. (AID 1963452; calls by dose curve). The note with it: PEO1/OlaR viability, CellTiter-Glo luminescence, 96 h, stronger effect = lower value. In a few lines:
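PEO1, PEO4 and PEO1/OlaR ovarian cancer cells, 600 per well, exposed 96 h at 37C to a dilution series. Viability read by CellTiter-Glo luminescence, normalized to DMSO and empty wells; activity summarized as Z-AUC.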
A general note: In qHTS, concentration-response curves come from the screen itself.

Assay [3] is described as follows: KB-8-5-11 P-gp reporter qHTS against the NCATS DSHEA and TCM libraries (AID 1919977). Further: 0% is about no effect. Conditions: KB-8-5-11 cells; series mostly up to 26.1 µM. In a few lines: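 KB-8-5-11, 500 cells/well, DMEM/10% FBS without colchicine; 4 h attach; cpd titrations, 72 h, 37C/5% CO2; CellTiter-Glo, 30 min RT, luminescence.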
Assay [4] can be described thus: qHTS Counterscreen for compound interference against the NCATS DSHEA and TCM libraries (AID 1919978).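 Further: compounds preincubated with 1 µM D-luciferin or buffer before detection reagent; % of control where 0% means no effect.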 Conditions: firefly luciferase detection reagent interference, luminescence. In a few lines:
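Compounds, titrated from 19.5 nM to 39.8 uM final, were pinned onto 1 uM D-luciferin or plain 100 mM potassium phosphate. After 15 min at room temperature, luciferin detection reagent was added for 30 min before the luminescence read.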

Assay [5] is described as follows: Dual reporter qHTS for agonist of Pregnane X Receptor (hPXR) against the NCATS DSHEA and TCM libraries: Fluorescence readout (AID 1920058). Further: 0% is about no effect. Conditions: PXR dual reporter cells; series mostly up to 40 µM. Summed up: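 HepG2 hPXR-Luc, 2000 cells/well, 5 h attach; cpds ~24 h, 37 °C/5% CO2; CellTiter-Fluor 1 h; fluor. Ex/Em 405/540 nm = viability.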
In assay [6] the target is Nuclear receptor subfamily 1 group I member 2 (Homo sapiens) (UniProt O75469). Kind of assay: Dual reporter qHTS for agonist of Pregnane X Receptor (hPXR) against the NCATS DSHEA and TCM libraries: Luminescence readout (AID 1920059). Further: 0% is about no effect. Conditions: hPXR dual reporter cells, luciferase luminescence agonist; series mostly up to 40 µM. In a few lines:
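hPXR-Luc HepG2 cells, 2000/well in 5% charcoal-stripped FBS medium, attached 5 h, then exposed 24 h at 37C to compounds. Viability by CellTiter-Fluor, then luciferase luminescence with ONE-Glo.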

The nature of assay [7]: Dual reporter qHTS for antagonist of Pregnane X Receptor (hPXR) against the NCATS DSHEA and TCM libraries: Fluorescence Readout (AID 1920061). Further: 0% is about no effect. The note with it: PXR dual reporter cells, antagonist mode; series mostly up to 40 µM. Summed up: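 In antagonist mode, 2 uM rifampicin was added to hPXR-Luc HepG2 cells alongside test substances, incubated 24 h at 37 C; luminescence gave reporter activity, and CellTiter-Fluor fluorescence (405/540 nm) gave viability.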

Where [8] appears, read: at 28.7 µM (top of the series), parasite line A.
The mark [9] stands for this setting: at 28.7 µM (top of the series), parasite line B.
[10] abbreviates: measured here: PEO1 parental Z-AUC.

Chain of Nuclear receptor subfamily 1 group I member 2 (Homo sapiens) (O75469 whole entry, looked up): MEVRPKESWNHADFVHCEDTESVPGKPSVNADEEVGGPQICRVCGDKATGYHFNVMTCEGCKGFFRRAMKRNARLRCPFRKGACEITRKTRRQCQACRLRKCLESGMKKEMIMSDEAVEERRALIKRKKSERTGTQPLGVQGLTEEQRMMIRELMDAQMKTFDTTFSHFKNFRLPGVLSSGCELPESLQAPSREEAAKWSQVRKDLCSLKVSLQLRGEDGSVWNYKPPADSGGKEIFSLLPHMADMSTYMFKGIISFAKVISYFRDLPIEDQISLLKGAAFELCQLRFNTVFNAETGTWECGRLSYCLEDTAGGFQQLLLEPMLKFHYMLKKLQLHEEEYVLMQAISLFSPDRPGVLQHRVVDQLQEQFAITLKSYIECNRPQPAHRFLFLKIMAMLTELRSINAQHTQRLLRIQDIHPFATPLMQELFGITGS

In the case of `NCC(O)c1cccc(O)c1` (stereo not given), the activity, negative = inhibition in [1] (setting [8]) is 5.65% (inactive); in assay [1] (setting [9]) it was 12% (inactive). Also, the Potency entry with 3D7, in the assay on 7G8, in the assay with AA1029, in the assay with AS120, in the assay on ATS189 and in the assay on ATS95 was “inactive” in each case. The Potency result in the assay with C2A, in the assay with CP185, in the assay on CP191, in the assay with CP192, in the assay on CP194 and with CP201 was “inactive” throughout.
As for `CC(=O)c1c(O)c(C)c(O)c(Cc2c(O)c3c(c(C(=O)/C=C/c4ccccc4)c2O)OC(C)(C)C=C3)c1O`, the Z-AUC is 1.03 (inactive) in [2], 0.667 in assay [2] (setting [10]) and 0.636 in assay [2] (measured here: PEO4 Z-AUC).
Consider `C=CCN(C1=NCCN1)c1c(Cl)cccc1Cl`, for which the results for the activity, negative = inhibition in assay [1] (setting [8]) and in assay [1] (setting [9]) were 11.1% (inactive) and 1.37% (inactive), respectively. In addition, the Potency result in the assay with 3D7, with 7G8, in the assay on AA1029, in the assay with AS120, in the assay with ATS189 and in the assay on ATS95 was “inactive” in each case. Moreover, the Potency result in the assay on C2A, with CP185, with CP191, in the assay on CP192, with CP194 and in the assay on CP201 was “inactive” in each case.
On to `CCC1C(C)=NN=C(c2ccc(OC)c(OC)c2)c2cc(OC)c(OC)cc21` (stereo not given), for which the figures for the activity, negative = inhibition in [1] (setting [8]) and in assay [1] (setting [9]) were 12.9% (inactive) and 13.3% (inactive), respectively. Besides, the Potency entry in the assay with 3D7, in the assay with AA1029, in the assay with AS120, with ATS189, in the assay with ATS95 and in the assay on C2A was “inactive” each time. The Potency result in the assay with CP185, in the assay on CP191, in the assay with CP192, with CP194 and in the assay on CP201 was “inactive” in each case. Besides, in the assay on 7G8, the Potency was 14.1 µM (active).
As for `C/C(O)=C(\C#N)C(=O)Nc1cc(Br)ccc1Br`, the Z-AUC in assay [2] is -0.13 (inactive); in [2] (setting [10]), 0.336; in assay [2] (measured here: PEO4 Z-AUC) it was 0.627.
`COC1=CC=C2[C@H]3Cc4ccc(OC)c5c4[C@@]2(CCN3C)[C@H]1O5`: the activity, negative = inhibition in assay [1] (at 12.8 µM (top of the series), parasite line A) was -6.15% (inactive); in [1] (at 12.8 µM (top of the series), parasite line B), 12.3% (inactive). For the same compound, the Potency result in the assay on 3D7, in the assay on 7G8, in the assay with AA1029, in the assay on AS120, in the assay on ATS189 and with ATS95 was “inactive” throughout. Further, the Potency entry in the assay on C2A, with CP185, in the assay with CP191, in the assay on CP192, in the assay on CP194 and in the assay with CP201 was “inactive” throughout.
Consider `ClC=C(Cl)Cl`, for which the activity, negative = inhibition was 6.3% (inactive) in [1] (setting [8]) and 0.959% (inactive) in assay [1] (setting [9]). Also, the Potency entry in the assay on 3D7, in the assay with 7G8, with AA1029, with AS120, in the assay with ATS189 and with ATS95 was “inactive” throughout. In addition, the Potency entry in the assay on C2A, with CP185, with CP191, with CP192, in the assay with CP194 and with CP201 was “inactive” throughout.
As for `CNC(C)C(O)c1ccc(O)cc1` (stereo not given), the outcome in assay [3], in assay [5], in assay [6] and in assay [7] was inactive. Also, the max response in assay [4] was -3.49% (inactive). Besides, the activity, negative = inhibition was 5.26% (inactive) in assay [1] (setting [8]) and -1.7% (inactive) in assay [1] (setting [9]). Besides, the Potency result with 3D7, in the assay with 7G8, in the assay on AA1029, with AS120, with ATS189 and in the assay on ATS95 was “inactive” in each case. The Potency result in the assay on C2A, in the assay with CP185, in the assay with CP191, with CP192, with CP194 and with CP201 was “inactive” throughout.
